According to PubChem BioAssay (NCI):
The panel holds about 79,000 compounds, 15% with a hit somewhere; the sample as a whole holds those more often. The source made the active and inactive calls. Cut-off read from the data, not from the text of the source: active = growth inhibition above about 70%; inactive = the rest.

Key:
[1] = NCI Yeast Anticancer Drug Screen. Data for the rad50 strain (AID 155);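 note: 0% = growth of vehicle-only cultures of the same strain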; conditions: S. cerevisiae rad50 strain growth inhibition, stronger effect = higher value
Method in brief: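 Relative growth inhibition (compound vs vehicle) was measured in yeast with a defined repair-gene alteration.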

[2] = NCI Yeast Anticancer Drug Screen. Data for the mec2-1 strain (AID 157); conditions: S. cerevisiae mec2-1 strain, stronger effect = higher value
Method in brief: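 mec2-1 yeast strain, carrying an alteration in DNA damage repair or cell cycle control, was exposed to compounds; growth inhibition was measured relative to vehicle-treated controls.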

[3] = NCI Yeast Anticancer Drug Screen. Data for the sgs1 mgt1 strain (AID 161);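 note: 0% = growth of cultures given vehicle only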; conditions: S. cerevisiae sgs1 mgt1 strain, stronger effect = higher value
Method in brief: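 Compounds are added to genetically altered yeast, and growth is compared with cultures given vehicle alone to give percent inhibition.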

[4] = NCI Yeast Anticancer Drug Screen. Data for the cln2 rad14 strain (AID 165);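 note: 0% = growth equal to vehicle treated cultures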; conditions: S. cerevisiae cln2 rad14 strain, stronger effect = higher value
Method in brief: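 Yeast carrying cln2 and rad14 alterations (cell cycle control and DNA damage repair) were exposed to compounds. Growth inhibition was measured against vehicle-treated controls.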

[5] = NCI Yeast Anticancer Drug Screen. Data for the bub3 strain (AID 167); conditions: S. cerevisiae bub3 mutant strain, stronger effect = higher value
Method in brief: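 Screening used yeast with an engineered genetic alteration affecting cell cycle control. Compound-exposed cultures were compared with vehicle cultures, and reduced growth was taken as inhibition.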

[6] = NCI Yeast Anticancer Drug Screen. Data for the mlh1 rad18 strain (AID 175); conditions: S. cerevisiae mlh1 rad18 strain growth inhibition, stronger effect = higher value
Method in brief: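 Growth inhibition of the yeast strain was measured after compound exposure and expressed relative to vehicle-treated controls. The strain carries defined defects in DNA damage repair.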

[7] = at 5.0 µM (retest, dose inferred, filed as 0.5)
[8] = at 50.0 µM (retest, dose inferred, filed as 5.0)

Measured: growth inhibition

c1cc2n[pH]nc2cn1 (configuration not stated)
inactive: [1]; [7] -10% | [1]; [8] 5% | [1]; at 50.0 µM 5.55% | [2]; [7] -3% | [2]; [8] -8% | [2]; at 50.0 µM 11.2% | [3]; [7] -2% | [3]; [8] -6% | [3]; at 50.0 µM 21.2% | [4]; [7] 5% | [4]; [8] -8% | [4]; at 50.0 µM 1.2% | [5]; [7] -1% | [5]; [8] 2% | [5]; at 50.0 µM 11.6% | [6]; [7] 6% | [6]; [8] 6% | [6]; at 50.0 µM 43.5%

C#CC[As+](c1ccccc1)(c1ccccc1)c1ccccc1
active: [1]; [8] 98% | [1]; at 50.0 µM 88.4% | [2]; [8] 99% | [2]; at 50.0 µM 91.8% | [3]; [8] 100% | [3]; at 50.0 µM 92.5% | [4]; [8] 95% | [4]; at 50.0 µM 88.8% | [5]; [8] 99% | [5]; at 50.0 µM 91.2% | [6]; [8] 98% | [6]; at 50.0 µM 88.9%
inactive: [1]; [7] 31% | [2]; [7] 29% | [3]; [7] 45% | [4]; [7] 37% | [5]; [7] 34% | [6]; [7] 45%

O=c1s[se]c2ccccc12
active: [1]; [8] 98% | [1]; at 50.0 µM 84.2% | [2]; [8] 99% | [2]; at 50.0 µM 87.1% | [3]; [8] 99% | [3]; at 50.0 µM 90.1% | [4]; [8] 98% | [4]; at 50.0 µM 92.2% | [5]; [8] 99% | [5]; at 50.0 µM 89.8% | [6]; [8] 97% | [6]; at 50.0 µM 91.9%
inactive: [1]; [7] 27% | [2]; [7] 13% | [3]; [7] 17% | [4]; [7] 21% | [5]; [7] -2% | [6]; [7] 25%

O=[N+]([O-])c1ccc(CS(=O)(=O)C(Cl)Cl)o1
active: [1]; [8] 79% | [1]; at 50.0 µM 92% | [3]; [8] 79% | [3]; at 50.0 µM 87.9% | [4]; at 50.0 µM 78.8% | [6]; [8] 90% | [6]; at 50.0 µM 95.6%
inactive: [1]; [7] 10% | [2]; [7] -1% | [2]; [8] 52% | [2]; at 50.0 µM 59.5% | [3]; [7] 3% | [4]; [7] -6% | [4]; [8] 68% | [5]; [7] -7% | [5]; [8] 56% | [5]; at 50.0 µM 48.1% | [6]; [7] 15%

Cc1cc(N(CCCl)CCCl)ccc1CN1CCCN(Cc2ccc(N(CCCl)CCCl)cc2C)C1c1ccc(N(CCCl)CCCl)cc1
active: [1]; [8] 97% | [2]; [8] 99% | [3]; [8] 98% | [3]; at 50.0 µM 86.8% | [4]; [8] 98% | [5]; [8] 88% | [6]; [8] 97% | [6]; at 50.0 µM 97.2%
inactive: [1]; [7] 11% | [1]; at 50.0 µM 66.2% | [2]; [7] 1% | [2]; at 50.0 µM 21.6% | [3]; [7] 3% | [4]; [7] -3% | [4]; at 50.0 µM 21.4% | [5]; [7] 5% | [5]; at 50.0 µM 30.8% | [6]; [7] 33%

Cc1cc(OC(=O)N(CCCl)CCCl)c(C(C)C)cc1N=O
inactive: [1]; [7] 19% | [2]; [7] 20% | [3]; [7] 17% | [4]; [7] 10% | [5]; [7] 1% | [5]; at 50.0 µM 18.8% | [6]; [7] 33%
active: [1]; [8] 91% | [1]; at 50.0 µM 97.3% | [2]; [8] 97% | [2]; at 50.0 µM 97.5% | [3]; [8] 96% | [3]; at 50.0 µM 78.5% | [4]; [8] 92% | [4]; at 50.0 µM 97.2% | [5]; [8] 94% | [6]; [8] 97% | [6]; at 50.0 µM 97.7%

O=C(O)c1cccc2cccc(C(=O)O)c12.[Hg]
active: [1]; [7] 99% | [1]; [8] 99% | [1]; at 50.0 µM 99.4% | [2]; [7] 100% | [2]; [8] 100% | [2]; at 50.0 µM 99.5% | [3]; [7] 100% | [3]; [8] 99% | [3]; at 50.0 µM 99.7% | [4]; [7] 99% | [4]; [8] 99% | [4]; at 50.0 µM 98.5% | [5]; [7] 99% | [5]; [8] 99% | [5]; at 50.0 µM 99.2% | [6]; [7] 99% | [6]; [8] 99% | [6]; at 50.0 µM 99.6%

O=C(O)C(F)(F)F.[Ag]
active: [1]; [7] 99% | [1]; [8] 98% | [1]; at 50.0 µM 98.1% | [2]; [7] 100% | [2]; [8] 99% | [2]; at 50.0 µM 99.2% | [3]; [7] 99% | [3]; [8] 99% | [3]; at 50.0 µM 99.1% | [4]; [7] 99% | [4]; [8] 99% | [4]; at 50.0 µM 98.7% | [5]; [7] 99% | [5]; [8] 98% | [5]; at 50.0 µM 98.5% | [6]; [7] 99% | [6]; [8] 99% | [6]; at 50.0 µM 97.6%

O=c1oc2cc(O)ccc2c(O)c1C(c1ccc(/C=C/c2ccccc2)cc1)c1c(O)c2ccc(O)cc2oc1=O
inactive: [1]; [7] 43% | [2]; [7] 19% | [3]; [7] -20% | [4]; [7] 14% | [5]; [7] 15% | [5]; [8] 42% | [6]; [7] 8%
active: [1]; [8] 98% | [1]; at 50.0 µM 89% | [2]; [8] 99% | [2]; at 50.0 µM 91.8% | [3]; [8] 97% | [3]; at 50.0 µM 89.8% | [4]; [8] 98% | [4]; at 50.0 µM 90.7% | [5]; at 50.0 µM 86% | [6]; [8] 99% | [6]; at 50.0 µM 92.5%
